We go through 40 compounds from PubChem BioAssay (NCATS).

The structures appear in SMILES notation. Results filed as inconclusive are left out. Calls of active or inactive are those of the source. Calls come from the whole dose curve; as a rule, active = well fitted curve in the direction sought with a large enough effect; inconclusive = small, poorly fitted or top-dose-only effect, or another doubt; inactive = no such curve, though single readings can be large or run the other way.

Sequence of Ferritin light chain (Equus caballus) (P02791 2-175 limits assumed): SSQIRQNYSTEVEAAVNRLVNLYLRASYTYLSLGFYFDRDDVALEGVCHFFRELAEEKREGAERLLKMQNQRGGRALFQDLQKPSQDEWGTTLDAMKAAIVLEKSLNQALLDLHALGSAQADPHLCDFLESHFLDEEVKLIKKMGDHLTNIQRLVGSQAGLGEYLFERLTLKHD

In the test the target is Ferritin light chain (Equus caballus) (UniProt P02791). As to the kind of experiment: qHTS Validation Assay for Identification of Novel General Anesthetics (AID 2323). Particulars: horse apoferritin, anesthetic-site fluorescent probe displacement; series mostly up to 76.9 µM. The text has this:
Source: NIH Chemical Genomics Center [NCGC]
Assay Submitter: Roderic Eckenhoff, University of Pennsylvania
Screening Center PI: Christopher P. Austin, NIH
Probe Development: NIH Chemical Genomics Center [NCGC]
Anesthetic development has remained a largely empirical process. There are growing concerns about the cognitive effects of known general anesthetics and acceleration of the onset of neurodegenerative disease. The compounds' toxicity and multiple specific binding targets in the mammalian brain [4] has made them less attractive as drug leads. In this assay, a GABAergic mimetic model system, apoferritin and a profluorescent 1-aminoanthracene ligand (1-AMA), was used to construct a competitive binding assay for identification of novel general anesthetics. The assay was validated for 1-AMA using other known anesthetics, such as isoflurane (CID:3763) and propofol (CID: 4943), [6].
[1] S.L. Bianchi, T. Tran, C. Liu, S. Lin, Y. Li, J.M. Keller, R.G. Eckenhoff, and M.F. Eckenhoff, Brain and behavior changes in 12-month-old Tg2576 and nontransgenic mice exposed to anesthetics. Neurobiol Aging 29 (2008) 1002-10.
[2] Z. Xie, Y. Dong, U. Maeda, R.D. Moir, W. Xia, D.J. Culley, G. Crosby, and R.E. Tanzi, The inhalation anesthetic isoflurane induces a vicious cycle of apoptosis and amyloid beta-protein accumulation. J Neurosci 27 (2007) 1247-54.
[3] P. Honegger, and J.M. Matthieu, Selective toxicity of the general anesthetic propofol for GABAergic neurons in rat brain cell cultures. J Neurosci Res 45 (1996) 631-6.
[4] M.F. Eckenhoff, K. Chan, and R.G. Eckenhoff, Multiple specific binding targets for inhaled anesthetics in the mammalian brain. J Pharmacol Exp Ther 300 (2002) 172-9.
[5] C.A. Butts, J. Xi, G. Brannigan, A.A. Saad, S.P. Venkatachalan, R.A. Pearce, M.L. Klein, R.G. Eckenhoff, and I.J. Dmochowski, Identification of a fluorescent general anesthetic, 1-aminoanthracene. Proc Natl Acad Sci U S A 106 (2009) 6501-6.
[6] W.A. Lea, J. Xi, A. Jadhav, L. Lu, C.P. Austin, A. Simeonov, and R.G. Eckenhoff, A high-throughput approach for identification of novel general anesthetics. PLoS One 4 (2009) e7150.
Three uL of reagents (free 1-AMA (50% saturated solution of 1-aminoanthracene
in PBS) in columns 3, 4 as negative control and 1-AMA/apoferritin mixture (10 uM horse-spleen apoferritin in 50% saturated 1-aminoanthracene in PBS) in columns 1, 2, 5-48) was dispensed into 1536-well Greiner black assay plates. Compounds (23 nL) were transferred via Kalypsys pintool equipped with 1,536-pin array (10 nL slotted pins, V&P Scientific, San Diego, CA). Titration of the positive control, propofol, were delivered via pin transfer from separate control plates to the 2nd column of each assay plate. The starting concentration of the control, dissolved in DMSO, was at 160 mM, followed by two-fold dilution points in duplicate, for a total of 16 concentrations. The plates were incubated for 10 min at room temperature, and then read on an EnVision HTS multilabel reader (Perkin-Elmer, Waltham, MA) (end point read, 3 min/plate) using Fura2 BFP excitation filter (380 nm, bandwidth 10 nm) and fluorescein emission filter (535 nm, bandwidth 25 nm) set. A LANCE/DELFIA dichroic mirror with a cutoff wavelength at 400 nm was used to maximize signal accuracy and strength. Vehicle-only plates, with DMSO being pin-transferred to the entire column 5-48 compound area, were inserted uniformly at the beginning and the end of each library in order to monitor for and record any shifts in the background. Activity was computed as the normalized fluorescence response relative to free 1-AMA and 1-AMA/apoferritin complex values. Concentration-effect relationships were derived by using curve fitting algorithms developed in-house (http://ncgc.nih.gov/pub/openhts/). A four parameter Hill equation was fitted to the concentration-response data by minimizing the residual error between the modeled and observed responses.
(Quantitative high-throughput screening tests each substance at several concentrations.)
For `Cc1ccc(Cl)c(Nc2ccccc2C(=O)O)c1Cl`, the compound was classed as inactive.
Then `COC(=O)[C@@H](N)Cc1ccc(O)c(O)c1`, with “inactive”; and `O=C(O)CCCCCCCC(=O)O`, with “inactive”.
As for `COc1ccc(CCN(C)CCCC(C#N)(c2cc(OC)c(OC)c(OC)c2)C(C)C)cc1OC` (stereo not given), the entry is “inactive”; as for `CN(C)CCCN1c2ccccc2Sc2ccccc21`, “inactive”; as for `COc1ccc(CN(CCN(C)C)c2ccccn2)cc1`, “inactive”.
As for `C[C@H](CS)C(=O)N1CCC[C@H]1C(=O)O`, the entry is “inactive”.
In the case of `CCO/C([O-])=N/c1c[n+](N2CCOCC2)no1`, the result was inactive.
Take `CCCCCN(CCCCC)C(=O)C(CCC(=O)O)NC(=O)c1ccc(Cl)c(Cl)c1` (stereo not given): the outcome was inactive.
Then `NC/C=C/C(=O)O`, with “inactive”.
With `C[C@]12CCC(=O)C=C1CC[C@@H]1[C@@H]2C(=O)C[C@@]2(C)[C@H]1CC[C@]2(O)C(=O)CO`, the compound was called inactive.
As for `CCCCNC(=O)NS(=O)(=O)c1ccc(C)cc1`, the entry is “inactive”; as for `CCn1nc(C(=O)O)c(=O)c2cc3c(cc21)OCO3`, “inactive”.
As for `COC(=O)[C@H]1[C@H]2C[C@@H]3c4[nH]c5cc(OC)ccc5c4CCN3C[C@H]2C[C@@H](OC(=O)c2cc(OC)c(OC)c(OC)c2)[C@@H]1OC`, the entry is “inactive”.
`NC(Cc1ccc(Cl)cc1)C(=O)O` (stereo not given): the compound was classed as inactive.
As for `Fc1ccc(C(c2ccc(F)cc2)N2CCN(C/C=C/c3ccccc3)CC2)cc1`, the entry is “inactive”; as for `CN(C)CC/C=C1\c2ccccc2COc2ccccc21`, “inactive”.
As for `CCN1CCC[C@H]1CNC(=O)c1c(O)c(Cl)cc(Cl)c1OC`, the entry is “inactive”; as for `NC(=O)N1c2ccccc2C=Cc2ccccc21`, “inactive”.
As for `CN(C)C(=O)Oc1ccc[n+](C)c1`, the entry is “inactive”; as for `CC[N+](C)(C)c1cccc(O)c1`, “inactive”; as for `N[C@@H](COP(=O)(O)O)C(=O)O`, “inactive”.
As to `CC(C)NCC(O)c1cc(O)cc(O)c1` (stereo not given), the outcome was inactive.
Then `CCCN(CCC)CCc1cccc2c1CC(=O)N2`, with “inactive”; and `CCn1ccnc1CC1COc2ccccc2O1` (stereo not given), with “inactive”; and `Cc1ccc(/C(=C\CN2CCCC2)c2ccccn2)cc1`, with “inactive”.
Then `CCCN(CCC)C(=O)C(CCC(=O)O)NC(=O)c1ccccc1` (stereo not given), with “inactive”; and `CCN(CC)CC(=O)Nc1c(C)cccc1C`, with “inactive”; and `C[N+](C)(C)CCOC(N)=O`, with “inactive”.
Regarding `CNCCC(Oc1ccccc1OC)c1ccccc1` (stereo not given), the result was inactive.
As for `CCC(=O)c1ccc2c(c1)N(CCCN(C)C)c1ccccc1S2`, the entry is “inactive”.
Then `Cc1nnc(SCC2=C(C(=O)O)N3C(=O)[C@@H](NC(=O)Cn4cnnn4)[C@H]3SC2)s1`, with “inactive”; and `CC(C)[N+](C)(CCOC(=O)C1c2ccccc2Oc2ccccc21)C(C)C`, with “inactive”; and `CCCN1C[C@H](CSC)C[C@@H]2c3cccc4[nH]cc(c34)C[C@H]21`, with “inactive”.
As to `C(=C\c1ccccc1)/CN1CCN(C(c2ccccc2)c2ccccc2)CC1`, the compound was called inactive.
With `CN(C)C/C=C(/c1ccc(Br)cc1)c1cccnc1`, the call was inactive.
As to `CN1CCN(CC(=O)N2c3ccccc3C(=O)Nc3cccnc32)CC1`, the compound was called inactive.
Then `C[n+]1cc2c3c(ccc2c2ccc4cc5c(cc4c21)OCO5)OCO3`, with “inactive”; and `CN(C(=O)CCCOc1ccc2[nH]c(=O)ccc2c1)C1CCCCC1`, with “inactive”; and `NC(N)=N/N=C/c1c(Cl)cccc1Cl`, with “inactive”.
